# Assay outcomes from PubChem BioAssay.
# KKLEB tox = CF airway cell cytotoxicity counter-screen; KKLEB CF airway cells viability, ATPlite luminescence, overnight; stronger effect = lower value; cells stimulated with P. aeruginosa culture filtrate; activity change (cytotoxicity), % at 5 µM; 360,000 tested, 0.36% active;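 active means corrected activity change at or below -50% at 5 µM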
# Peg3 prom inh-1 = Peg3 promoter activity inhibition | AID 588405 | HeLa PEG-Prom luciferase reporter, luminescence, overnight | inhibition, % at 20 µM | 360,000 tested, 1.7% active;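 active means inhibition of at least 50% at 20 µM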
# HIF-2a block = inhibitors of HIF-2a; inhibition, % at 18.8 µM; AID 624352; 360,000 tested, 0.72% active; 786-0 RCC cells HIF-2a reporter, luciferase luminescence, overnight;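 active means inhibition of the luminescence signal of 40% or more relative to plate controls, in a single-dose primary screen at 18.75 µM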
# TWEAK Fn14 block = inhibitors of TWEAK-Fn14 interaction signaling | TWEAK-stimulated Fn14 reporter cells, luciferase luminescence, 8 h | inhibition, % at 10 µM | 360,000 tested, 2% active; in the data active means inhibition above about 50%
# TROY signal inh = TROY signaling inhibition | AID 1347056 | 360,000 tested, 0.98% active | inhibition, % at 10 µM | Q293 LMP1-TROYcd NF-kB luciferase reporter, 4 h;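 active means compounds whose plate-normalised and pattern-corrected inhibition of the luciferase reporter signal at the single screening dose is 50% or more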
# CF NFkB inh = cystic fibrosis NF-kB activation inhibition; inhibition, % at 5 µM; 360,000 tested, 0.86% active; KKLEB NF-kB-GFP reporter, PAF-induced, GFP fluorescence overnight;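 active means at least 50% inhibition at 5 µM, scaled per plate between neutral and stimulator controls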;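 further: PAF is a Pseudomonas aeruginosa culture filtrate used as stimulus; plate controls were PAF-stimulated DMSO wells for no effect and unstimulated DMSO wells for full effect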
# Peg3 prom inh-2 = Peg3 promoter inhibition confirmation | 1,300 tested, 84% active | HeLa PEG-Prom luciferase reporter, luminescence, overnight | inhibition, % at 20 µM | shares compounds with Peg3 prom inh-1;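 active means at 20 µM dose, 40% or more inhibition averaged across four replicates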
# * hit, by the source's call; . = no result shown. Sampled rows, rich in hits. Any-hit rate of the full collection: about 4%.
SMILES,KKLEB tox,Peg3 prom inh-1,HIF-2a block,TWEAK Fn14 block,TROY signal inh,CF NFkB inh,Peg3 prom inh-2
c1ccc2c(c1)CN(Cc1ccc3c(c1)OCO3)Cc1cnnn1-2,1.0,-10.6,-1.7,5.1,8.4,6.1,.
Nc1ccccc1C(=O)OCC(=O)N1CCc2ccccc21,-3.5,-295.4,-211.2,-24.5,-38.1,-0.7,.
COc1ccc(-n2nnnc2C(C2CC2)N2CCC(n3c(=O)[nH]c4ccccc43)CC2)cc1 (stereo not drawn),-15.7,58.4*,9.3,27.9,18.6,-3.1,58.3*
CN1CCc2cc3c(c4c2C1Cc1ccccc1-4)OCO3 (stereo not drawn),7.4,70.8*,39.1,6.0,-18.3,-172.4,26.9
O=Cc1cn(Cc2ccc(F)cc2)c2ccccc12,-5.3,77.6*,10.1,21.9,10.8,19.6,68.8*
O=Cc1cn(Cc2ccc([N+](=O)[O-])cc2)c2ccccc12,-4.9,91.2*,-4.3,3.4,-0.7,-7.9,79.7*
CC(C)(C)n1nnnc1C(c1cccc2ccccc12)N1CCC2(CC1)C(=O)NCN2c1ccccc1 (stereo not drawn),-5.1,40.3,1.6,37.4,28.9,19.9,.
O=Cc1cn(Cc2ccccc2[N+](=O)[O-])c2ccccc12,-2.6,21.3,15.9,43.0,27.8,8.3,.
COc1cc2c(cc1OC)-c1c(OC)c(OC)cc3c1[C@H](C2)[N+](C)(C)CC3,10.5,-3.2,10.9,15.0,-16.4,-11.1,.
C[C@H]1CCC/C=C/[C@@H]2C[C@H](O)C[C@H]2[C@@H](O)/C=C/C(=O)O1,-46.9,58.6*,38.7,61.3*,-49.7,63.8*,.
CCN(CC)C(=O)c1ccc(NC(=O)Nc2ccccc2F)cc1,-4.8,55.8*,27.4,71.8*,76.3*,0.4,45.0*
CC1=CC(O)C(O)C2(C)C1CC1OC(=O)C(O)C3C(C)C(O)C4(O)OCC13C42 (stereo not drawn),5.2,67.9*,34.7,-3.3,15.1,-4.6,44.9*
COc1ccc(CCNCc2ccccc2F)cc1OC,-14.4,18.4,5.9,-23.2,10.1,4.9,.
S=C(NCCc1ccccc1)N1Cc2ccccc2-n2nncc2C1,-3.7,13.8,0.8,-2.5,3.9,6.8,.
COc1ccccc1NC(=O)c1cn(CCC#N)nc1-c1ccc(F)cc1,-4.3,26.4,21.0,0.4,1.1,5.7,.
O=C1NC(=S)NC(=O)C1=Cc1cccc2cc3ccccc3cc12,-36.1,107.5*,-12.8,0.4,-28.1,94.6*,100.0*
Cn1cccc1/C=C1/C(=O)NC(=S)N(Cc2ccc(F)cc2)C1=O,-2.9,106.2*,27.1,3.0,5.9,32.7,63.1*
Cc1ccccc1-c1ccc2c(c1)C1c3c(-c4ccccc4)nnn3-c3ccccc3C(=O)N1CC2 (stereo not drawn),-0.5,-6.0,-8.4,-20.8,7.6,-17.8,.
Cc1cc(C(=O)CS(=O)(=O)c2ccccc2)cc(C)c1OC(=O)N(C)C,-11.3,-185.1,-179.1,29.7,59.7*,15.3,.
COc1ccc(CNCCc2c(C)[nH]c3ccc(OC(F)(F)F)cc23)c(OC)c1,-10.9,99.4*,6.7,11.1,12.2,16.4,99.0*
O=C1NC(=O)N(Cc2ccccc2)C(=O)/C1=C\c1ccco1,-1.1,17.3,16.8,14.3,-9.2,46.7,.
Cc1ccc(N2C(=O)NC(=O)/C(=C/C=C/c3ccco3)C2=O)cc1,-19.6,86.3*,64.1*,17.7,3.1,80.6*,34.7
O=C1NC(=S)N(c2ccccc2F)C(=O)/C1=C\c1cccs1,4.2,102.5*,84.4*,28.5,17.4,12.4,83.0*
Cc1ccc(-c2cc(-c3ccc(C)cc3)[n+](-c3ccccc3)c(-c3ccc(C)cc3)c2)cc1,-39.5,80.2*,57.5*,91.6*,71.4*,31.5,94.1*
CC1(C)CC[C@]2(C)CC[C@]3(C)C4C[C@@H]5OO[C@@]6(O5)C(CCCC6(C)C)[C@]4(C)CC[C@@]3(C)C2C1 (stereo partly drawn),-1.9,1.2,6.8,25.4,5.3,56.1*,.
SMILES,KKLEB tox,Peg3 prom inh-1,HIF-2a block,TWEAK Fn14 block,TROY signal inh,CF NFkB inh,Peg3 prom inh-2
CSCCC(c1nnnn1-c1ccc2c(c1)OCCO2)N1CCC(n2c(=O)[nH]c3ccccc32)CC1 (stereo not drawn),-83.7*,74.7*,-2.4,26.3,27.2,86.2*,.
CCC(c1nnnn1C1CCCCC1)N1CCC2(CC1)C(=O)NCN2c1ccccc1 (stereo not drawn),-4.9,13.9,-1.1,-11.9,-7.8,-23.4,.
CCC(c1nnnn1-c1ccc2c(c1)OCCO2)N1CCC(n2c(=O)[nH]c3ccccc32)CC1 (stereo not drawn),-76.4*,78.5*,-0.6,29.1,30.4,78.9*,79.6*
COC(=O)CSC1=NP(=S)(SCC(=O)OC)N2CCCC2=C1C#N (stereo not drawn),5.9,1.1,20.3,-1.2,-11.6,2.5,.
CC(=O)OC1CC2(O)C3CCC4CC(O)CCC4(C)C3CCC2(C)C1C1=CC(=O)OC1 (stereo not drawn),-49.6,97.4*,68.8*,85.1*,45.5,89.6*,98.5*
O=c1[nH]c2ccccc2n1C1CCN(Cc2ccc(-c3[nH]c4cc5ncnc5cc4nc3-c3ccccc3)cc2)CC1,.,.,-47.9,-34.1,1.0,.,.
COc1ccccc1-n1c(O)c(C=NCCCn2ccnc2)c(=O)[nH]c1=O,-3.7,0.9,1.8,5.5,3.6,10.0,.
Cc1ccc2c(c1)c(=O)c1c3n2CCN(CC2CO2)C3CC1 (stereo not drawn),-2.1,5.9,9.6,-13.5,17.3,-0.1,.
c1ccc2c(N3CCNCC3)cccc2c1,0.4,-13.6,-11.3,-2.0,6.8,-8.7,.
CCOC(=O)[C@]12Cc3cc(OC)ccc3[C@H]1N(CCC(=O)OC)C(=O)c1cc(OC)ccc12,.,.,26.0,10.8,21.3,.,.
Cn1c(O)c(C=NCCCNC2CCCCC2)c(=O)n(C)c1=O,-0.6,3.0,8.8,0.4,.,-4.3,.
CC(=NCCC(c1ccccc1)c1ccccc1)c1c(O)n(C)c(=O)n(C)c1=O,2.3,26.9,12.8,-3.1,24.9,4.3,.
O=C(CSC1c2ccccc2-c2ccccc21)N/N=C/c1ccccc1O,-9.4,54.5*,7.4,22.9,-48.7,-16.6,63.7*
CCCOC(=O)C1C2CCC(O2)C1C(=O)O (stereo not drawn),1.9,8.6,7.1,-13.3,-17.2,6.4,.
O=C1NC(=O)N(Cc2ccc(F)cc2)C(=O)/C1=C\C=C\c1ccco1,-3.4,62.0*,22.3,17.3,-1.1,77.8*,66.1*
CC(=O)OC1C=CC2[C@H]3Cc4ccc(O)c5c4[C@@]2(CCN3C)C1O5 (stereo partly drawn),8.0,-2.2,12.8,-8.9,-3.8,-7.5,.
CCc1ccccc1NC(=O)CN1CCN(C(=O)COc2ccccc2C#N)CC1,-12.0,6.7,9.9,11.4,17.0,6.9,.
